# Screens: PubChem BioAssay, National Center for Advancing Translational Sciences (NCATS)
# Compounds with a hit are over-represented: about 21% of the library has one in this group of screens.
# Pf growth 96h: Primary qHTS for delayed death inhibitors of the malarial parasite plastid, 96 hour incubation | P. falciparum luciferase reporter growth, 96 h | 6.9% of 320,000 active | Potency, µM (series often up to 28.7 µM), for inactives: top-dose activity change, negative = inhibition, actives largely listed as inhibitors; also: potency is read from the fitted curve at half-maximal effect; % is scaled to controls: 0 for no effect and ±100 for the full control effect
#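 Cell-based qHTS: luciferase-tagged P. falciparum in erythrocytes (2% hematocrit, 0.05% parasitemia final) incubated with compounds for 96 hours, 37 C, 5% CO2; luciferase detection reagent then added and luminescence measured.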
# Shiga toxin inh: A qHTS for Small Molecule Inhibitors of Shiga Toxin; Vero cells, Shiga toxin protein synthesis inhibition reporter; inhibition, % at 38.7 µM; 9.2% of 290,000 active; in the data active = inhibition mostly above about 28%, no sharp cut-off; inactive = mostly below about 43%; also: 0% is about no effect
# AMA1-RON2 inh: qHTS for Inhibitors of AMA1-RON; Towards Development of Antimalarial Drug Lead: Primary Screen. AlphaScreen AMA1-biotinylated RON2 peptide binding. 0.2% of 360,000 active. AID 720542, 2013. Plasmodium falciparum AMA1 (3D7) - RON2 peptide interaction. Potency, µM (doses to about 58.2 µM), inactives show at the highest dose activity change, negative = inhibition, hits mostly inhibitors;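 also: potency is read from the fitted curve at half-maximal effect; 0% = vehicle wells and -100% = peptide control; nearly all actives have a fitted effect of over 45% in size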
#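 AMA1 (3D7) with his tag at 25 nM final met compounds first, then biotinylated RON2 peptide at 25 nM; detection used donor plus acceptor beads, 10 µg/mL apiece, read by AlphaScreen after 30 min at room temperature.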
# HCV inh: qHTS Assay for Inhibitors of Hepatitis C Virus (HCV); Huh7.5.1 HCVcc-Cre infection, luciferase reporter, 44 h; Potency, µM (top dose mostly 41.8 µM), inactives show at the highest dose activity change, negative = inhibition, hits mostly inhibitors; 3.4% of 340,000 active; also: potency is read from the fitted curve at half-maximal effect; % is scaled to controls: 0 for no effect and ±100 for the full control effect
#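 Seed cells (1,000/well) for 4 h; treat with compound and infect with HCVcc-Cre, moi about 0.5. Incubate 44 h, then detect luciferase activity.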
# Cycloheximide cs: Cycloheximide Counterscreen for Small Molecule Inhibitors of Shiga Toxin. cell reporter, cycloheximide protein synthesis inhibition counterscreen. AID 2314, 2010. max response, %. 12% of 300,000 active; in the data active = max response mostly above about 13%, no sharp cut-off; inactive = mostly below about 14%; also: read at 38.3 µM for the half of the compounds with a filed dose; 0% is about no effect
# Pf growth 48h: Primary qHTS for delayed death inhibitors of the malarial parasite plastid, 48 hour incubation; P. falciparum luciferase growth in erythrocytes, 48 h; Potency, µM (series often up to 28.7 µM), for the others: top-dose activity change, negative = inhibition, actives largely listed as inhibitors; 5.9% of 310,000 active; AID 504832, 2011; also: potency is read from the fitted curve at half-maximal effect; % is scaled to controls: 0 for no effect and ±100 for the full control effect
#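 First compound was added to culture medium, then infected red cells at 0.1% parasitemia and 2% hematocrit (final). After incubation at 37 C under 5% CO2, luciferase detection reagent was dispensed and light output recorded.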
# The depositor's hits bear a star; ? = inconclusive; . = no result shown; [ ] = another dose, or the depositor's remark. Unless noted, calls follow the shape of the dose curve; as a rule, active = well fitted curve in the direction sought with a large enough effect; inconclusive = small, poorly fitted or top-dose-only effect, or another doubt; inactive = no such curve, though single readings can be large; an effect the other way counts as inactive or inconclusive.
SMILES,Pf growth 96h,Shiga toxin inh,AMA1-RON2 inh,HCV inh,Cycloheximide cs,Pf growth 48h
COc1cc(NC(=O)Cn2c(=O)n(-c3cccc(C)c3)c(=O)c3c(C)c(C)sc32)cc(OC)c1,62%,-6,-21%,-8%,-1,-1%
CC(C)CCn1c(O)c(N=NC(=O)c2ccco2)c2ccccc21,?,24*,-9%,?,22,?
CCOc1cc(C(N)=O)cc(Cl)c1OCc1ccccc1,15%,-2,1%,13µM*,-1,-1%
COc1cccc(Nc2ncnc3ccc(Br)cc23)c1,.,.,15%,.,.,.
O=C(Cn1c(=S)[nH]c2ccccc2c1=O)N1CCC2(CC1)OCCO2,40%,13,5%,4%,-3,9%
Cc1cc2c(cc1C)/C(=N/NC(=O)c1ccccn1)CCC2,?,49*,49%,-12%,53*,88%
c1ccc(C2=NC(c3ccccc3)N=C(c3ccccc3)N2)cc1,-26%,-3,0%,12%,1,?
O=C1C(F)=CC(COC(c2ccccc2)(c2ccccc2)c2ccccc2)OC1n1cc(F)c(=O)[nH]c1=O (configuration not stated),.,.,25%,?,.,.
Cc1ccc(-n2nc(C)c3c2OC(N)=C(C#N)C3c2ccc(C)o2)cc1 (configuration not stated),?,92*,?,8%,48*,-25%
CC1Cc2ccccc2N1Cc1cc(=O)c(OCC(=O)Nc2ccccc2)co1 (configuration not stated),10µM*,.,-1%,?,.,9.3µM*
COC(=O)[C@@]1(C(C)C)N=C(c2cc(OC)c(OC)c(OC)c2)[C@]2(O1)C(=O)N(C)c1ccc(Cl)cc12,.,.,-9%,.,.,.
Cc1cccn2cc(-c3ccc(S(=O)(=O)N4CCOCC4)cc3)nc12,-26%,-13,-7%,-13%,-2,-23%
O=C(C[n+]1cccc(C(=O)Nc2ccccc2)c1)c1ccc(Cl)cc1,.,.,0%,.,.,.
CCCCC1(Cc2cccc([N+](=O)[O-])c2)C(=O)N(c2ccccc2)N(c2ccccc2)C1=O,?,-11,-8%,6.3µM*,-3,3.7µM*
COCCn1c(Cc2ccccc2)nnc1SCC(=O)N1CCCC1=O,?,.,-8%,17%,.,-22%
Cc1cc(C)cc(NC(=S)N2CC(C)OC(C)C2)c1 (configuration not stated),2.1µM*,-6,0%,8%,-2,-7%
COc1ccc(NC(=O)c2ccco2)cc1NC(=O)c1ccco1,-9%,0,35%,-22%,-7,76%
CC(C)Nc1nc(NC(C)(C)C)nc(Oc2ccc(=O)n(C)n2)n1,11%,-5,3%,3%,-3,0%
O=C(CSc1nnc(NC(=O)c2cccc(Cl)c2)s1)NCC1CCCO1 (configuration not stated),-6%,-5,7%,-7%,5,22%
COc1ccccc1NC(=O)N[C@@H](Cc1c[nH]c2ccccc12)C(=O)NN,?,2,26%,7%,-2,?
CN(c1ccc(C(=O)N2CCOCC2)cc1)S(=O)(=O)c1ccc(Cl)cc1,15%,34*,-8%,26%,10*,-20%
COC(=O)c1sccc1S(=O)(=O)NCc1ccc(S(N)(=O)=O)cc1,24%,-6,-3%,19%,-2,22%
COc1ccc(CN(C(=O)CN2C(=O)NC3(CCC(C)CC3)C2=O)C(C)Cc2cccs2)cc1 (configuration not stated),12µM*,.,-7%,?,.,9.3µM*
O=C(CC1NCCNC1=O)NC1Cc2ccccc2C1 (configuration not stated),36%,4,9%,17%,-3,39%
Cc1cc(C)n2cc(COc3ccc4ccccc4c3)nc2n1,193%,66*,26%,7%,53*,275%
SMILES,Pf growth 96h,Shiga toxin inh,AMA1-RON2 inh,HCV inh,Cycloheximide cs,Pf growth 48h
CSCCC(N=C(NS(=O)(=O)c1ccc(C)cc1)c1ccccc1)C(=O)O (configuration not stated),27%,18,3%,10%,-1,7%
CCCCNC(=O)C[C@@H]1C[C@@]2(C(=O)OCC)CCC=C2N(CCC2=CCCCC2)C1=O,.,.,3%,.,.,.
CC(C)N(C(=O)c1nn(C)c2c1CSc1ccccc1-2)C1CCCCC1,2.1µM*,-3,14%,?,-1,-24%
O=C1N=C(N2CCCC2)S/C1=C\C=C\c1ccccc1,0%,69*,8%,?,47*,8%
O=C(NCC1COc2ccccc2O1)c1cc2ccccc2o1 (configuration not stated),?,65*,6%,-14%,31*,?
CC(=O)Nc1cccc(C(=O)OCC(=O)N(c2ccccc2)C2CCS(=O)(=O)C2)c1 (configuration not stated),42%,.,-8%,?,.,-1%
c1ccc(Cc2nn3c(C4COc5ccccc5O4)nnc3s2)cc1 (configuration not stated),.,72*,18%,11%,33*,-8%
COc1nnc(OC)c2ccccc12,0.47µM*,14,4%,?,-4,-6%
CCc1ccccc1NC(=O)c1cc2ncc(Br)cn2n1,?,-8,-8%,-7%,4,.
N#Cc1nc(-c2ccccc2)oc1NCC1CCCO1 (configuration not stated),5%,34,1%[2.32 µM],-6%,14,16%
Cc1ccnc(NC(=O)CNC(=O)c2ccc3c(c2)OCO3)c1,65%,45*,-5%,0%,26*,45%
c1ccc2[nH]c(CSc3nnc(-c4ccncc4)o3)nc2c1,?,-8,-4%,?,8,-28%
COC(=O)[C@@]12C[C@@H](CC(=O)N3CCN(C(=O)C4CC4)CC3)C(=O)N(Cc3ccccc3)C1=CCC(C)(C)C2,.,.,-7%,.,.,.
COc1ccc(C(=O)NCc2ccc(F)cc2)cc1S(=O)(=O)N1CCCC1,?,.,3%,-26%,.,?
O=C(O)Cn1cc(C(=O)c2ccco2)c2ccccc21,-12%,19,1%,12%,-1,12%
Cc1ccc(C)c2[nH]c(=O)c(CN(Cc3cccs3)C(=S)NCc3ccco3)cc12,28%,-4,-3%,-7%,1,10µM*
O=S(=O)(c1ccc(Br)cc1)N1CCCN(Cc2ccccc2F)CC1,6.6µM*,-12,6%[11.6 µM],-4%,-4,40%
COc1ccccc1C(=O)NNC(=O)c1cccc(F)c1,79%,88*,5%,5%,51*,120%
